IMPase inh: IMPase inhibition in cells; CHO-M1 cells, IP1 accumulation, HTRF TR-FRET ratio; inhibition (IP1 accumulation), % at 46.1 µM; P97697; AID 901; 120,000 tested, under 10 active; active = well fitted curve in the direction sought with a large enough effect in the signal ratio, not every such curve was filed as active; inconclusive = small, poorly fitted or top-dose-only effect, or a change in a side signal; inactive = no such curve, though single readings can be large or run the other way; the % refers to the signal ratio;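 note: cells stimulated with carbachol in lithium chloride buffer; plate controls were DMSO basal wells for no effect and reference inhibitor wells for full effect; higher means more IMPase inhibition seen as more IP1 and lower FRET ratio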
Target sequence (P97697 whole entry, looked up): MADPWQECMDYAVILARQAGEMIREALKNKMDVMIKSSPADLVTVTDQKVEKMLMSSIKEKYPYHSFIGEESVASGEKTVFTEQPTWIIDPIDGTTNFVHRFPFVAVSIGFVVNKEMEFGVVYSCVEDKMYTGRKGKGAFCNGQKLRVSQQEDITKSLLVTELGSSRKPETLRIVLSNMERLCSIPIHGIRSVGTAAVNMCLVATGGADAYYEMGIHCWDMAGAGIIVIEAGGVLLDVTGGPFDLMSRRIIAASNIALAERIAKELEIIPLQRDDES
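Measured: the HTRF emission ratio (665/620 nm) plus the 620 nm donor channel, each fitted to the Hill equation to give AC50. Cells were CHO-M1 given compounds up to 46 uM and a 30 min carbachol stimulation at 37C.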
IMPase Li cell: IMPase inhibition in cells with lithium potentiation; CHO-M1 cells, IP1 TR-FRET (IP-One), carbachol + lithium; Potency, µM (top dose mostly 59.4 µM), without a hit: top-dose activity, negative = IMPase inhibition, actives largely listed as inhibitors; hit rate 0.35% among 210,000; AID 1457;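 note: IP1 builds up when IMPase is blocked and the TR-FRET signal falls; potency is the fitted concentration of half-maximal effect; plate controls were basal vehicle for no effect and high inhibitor control for full effect; nearly all actives have a fitted effect of over 50% in size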
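IP1 accumulation measured by competitive TR-FRET in lysed CHO-M1 cells after 30 min compound exposure at 37C, with a small lithium addition to potentiate weak responses. Hill-equation AC50 from ratio and donor-channel data.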
HTT aggregate: mutant huntingtin aggregation inhibition. PC12 HttQ103-GFP aggregates, Acumen cytometry, 40 h. Potency, µM (series often up to 46.1 µM), for the others: at the highest dose activity change, negative = inhibition, usual class: inhibitors. hit rate 1.1% among 220,000. AID 1688; note: potency is the fitted concentration of half-maximal effect; % is set by controls: 0 for no effect and ±100 for the full control effect; nearly all actives have a fitted effect of over 60% in size
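Inducible Q103 Huntingtin exon 1–GFP PC12 line, 1500 cells/well in phenol red free DMEM with 5% equine and 5% calf serum. Tebufenozide 100 nM induced expression; compounds titrated; aggregates quantified by cytometry.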
NPSR antagonist: neuropeptide S receptor (human) antagonism, cAMP; Potency, µM (highest dose often 38.3 µM), without a hit: at the top dose activity change, negative = inhibition, most hits filed as inhibitors; CHO-NPSR cells, cAMP TR-FRET, antagonist mode; Q6W5P4; hit rate 1% among 220,000; note: potency is the fitted concentration of half-maximal effect; % is set by controls: 0 for no effect and ±100 for the full control effect; nearly all actives have a fitted effect of over 50% in size
Target sequence (Q6W5P4 whole entry, looked up): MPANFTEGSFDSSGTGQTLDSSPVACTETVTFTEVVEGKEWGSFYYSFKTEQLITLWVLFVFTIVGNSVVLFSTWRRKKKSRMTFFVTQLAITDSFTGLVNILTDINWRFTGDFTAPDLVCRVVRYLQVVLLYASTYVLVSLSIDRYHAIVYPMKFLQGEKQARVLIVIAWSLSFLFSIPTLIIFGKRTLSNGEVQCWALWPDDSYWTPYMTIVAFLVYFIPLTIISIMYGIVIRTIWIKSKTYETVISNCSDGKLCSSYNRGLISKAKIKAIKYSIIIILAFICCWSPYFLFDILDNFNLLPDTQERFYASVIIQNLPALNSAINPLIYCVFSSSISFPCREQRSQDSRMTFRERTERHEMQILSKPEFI
HTT cytoprotect: cytoprotection in Huntington HTT-Q103 PC12 cell model. Potency, µM (titrated, usually from 56.4 µM), for the others: cytoprotection (ATP increase), usual class: activators. AID 1471. hit rate 0.14% among 230,000. PC12 HTT-Q103 induced, cytoprotection, ATP luminescence, 40 h; note: potency is the fitted concentration of half-maximal effect; % of control where 0% means no effect; nearly all actives have a fitted effect of over 45% in size
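Huntington model: PC12 line, ecdysone-inducible HTTQ103 exon1–GFP, tebufenozide 100 nM. Test articles in a dose series. Endpoint luminescence from cellular ATP.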
Lamin A splicing: LMNA splicing modulation. HeLa LMNA splicing GFP/RFP minigene ratio, 48 h. Potency, µM (highest dose often 46.1 µM), inactives show top-dose ratio change, negative = inhibition, actives largely listed as inhibitors. hit rate 0.01% among 200,000. AID 1487; active = well fitted inhibition curve with a large enough effect in the signal ratio, with a control signal flat, not every such curve was filed as active; inconclusive = small, poorly fitted or top-dose-only effect, or effect the other way, or a change in a side signal; the % refers to the signal ratio; note: potency is the fitted concentration of half-maximal effect; % is set by controls: 0 for no effect and ±100 for the full control effect
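S3 HeLa stable clones carrying a lamin A-EGFP splicing minigene plus DsRed2 were seeded at 600 cells/well in Opti-MEM with 2% FBS, pin-dosed and incubated 48 h at 37°C. Acumen cytometry (488 nm) gave the GFP/RFP total-intensity ratio.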
* hit, by the source's call; ! = not confirmed by another sample; [ ] = dose if it differs, or a comment. Hits are enriched below; roughly 1.6% of the tested compounds scored in any of these assays. Unless noted, calls come from the whole dose curve; as a rule, active = well fitted curve in the direction sought with a large enough effect; inconclusive = small, poorly fitted or top-dose-only effect, or another doubt; inactive = no such curve, though single readings can be large; an effect the other way counts as inactive or inconclusive.

Results for CCOc1ccc(C(=O)N/N=C/c2cccc3cccnc23)cc1 ?
IMPase inh: 5; IMPase Li cell: -17%[38.3 µM]; HTT aggregate: 3.5µM*; NPSR antagonist: -14%[46.1 µM]; HTT cytoprotect: -64%; Lamin A splicing: inconclusive

How did Cn1c(=O)c2c(nc(NCCO)n2C)n(C)c1=O do in these assays?
IMPase inh: 17; IMPase Li cell: 18%[38.3 µM]; HTT aggregate: -21%; NPSR antagonist: -14%[46.1 µM]; HTT cytoprotect: 13%; Lamin A splicing: -14%

How did CCCCn1c2ccccc2c2nnc(SCC(=O)Nc3ccc(NC(C)=O)cc3)nc21 do in these assays?
IMPase inh: 4

How did CCCCOc1ccc(-c2c(C(=O)Nc3ccccc3)c(C)[nH]c(=S)c2C#N)cc1 do in these assays?
IMPase Li cell: 8.9µM*; HTT aggregate: 2%; NPSR antagonist: 10µM*; HTT cytoprotect: 20%; Lamin A splicing: 5%[46 µM]

Results for CCOC(=O)c1c(NC(=O)c2cc(OC)c(OC)c(OC)c2)sc2c1CCCC2 ?
IMPase inh: -11

What do the screens show for `CS(=O)(=O)N(CC(=O)NCc1cccnc1)Cc1ccc(Cl)cc1`?
IMPase inh: 12; IMPase Li cell: 15%[38.3 µM]; HTT aggregate: -5%; NPSR antagonist: 6%[46.1 µM]; HTT cytoprotect: 9%[0.074 µM]; Lamin A splicing: 6%

Results for Cc1cc(C)cc(NC(=O)CSc2nnc(-c3ccccc3C)o2)c1 ?
IMPase inh: -2; IMPase Li cell: 7%[38.3 µM]; HTT aggregate: -18%; NPSR antagonist: inconclusive; HTT cytoprotect: -7%; Lamin A splicing: -4%

How did COc1ccc(NC(=O)CSc2nc(C)cc(C)c2C(=O)Nc2cccc(C)c2)cc1 do in these assays?
Lamin A splicing: 6%[46 µM]

Results for C(=N\Nc1nc(Nc2ccccc2)nc(Nc2ccccc2)n1)/c1ccncc1 ?
IMPase Li cell: 2%; NPSR antagonist: 3%; Lamin A splicing: 6%[46 µM]

Results for Cc1cccc(NC(=O)CSc2nc(-c3ccccc3)c(C#N)c(=O)[nH]2)c1C ?
IMPase inh: inconclusive; IMPase Li cell: 10µM*; HTT aggregate: -5%; NPSR antagonist: 1%[46.1 µM]; HTT cytoprotect: -19%; Lamin A splicing: 16%

Results for C=CCOC(=O)C1=C(C)NC(SCC(=O)Nc2nccs2)=C(C#N)C1c1cccs1 (stereo not given) ?
IMPase inh: 7; IMPase Li cell: 0%[38.3 µM]; HTT aggregate: 13µM*; NPSR antagonist: -24%[46.1 µM]; HTT cytoprotect: -32%; Lamin A splicing: inconclusive

Results for COc1ccc2cc3c(N)nn(C(=O)c4ccccc4Cl)c3nc2c1 ?
HTT aggregate: 0.35µM*; NPSR antagonist: -54%; HTT cytoprotect: 0%[10 µM]

What do the screens show for `CCN(CC)Cc1c(O)ccc2c([N+](=O)[O-])c(C)n(-c3ccc(OC)cc3)c12`?
IMPase inh: 16; IMPase Li cell: 11%; HTT aggregate: 5µM*; NPSR antagonist: -8%[46.1 µM]; HTT cytoprotect: -12%[10 µM]; Lamin A splicing: inconclusive

What do the screens show for `C=C(CO)[C@H]1Cc2c(ccc3c(=O)c4c(oc23)COc2cc(OC)c(OC)cc2-4)O1`?
HTT cytoprotect: -12%

Results for C[N+](C)(C)CCOP(=O)([O-])OP(=O)(O)OCC1OC(n2ccc(N)nc2=O)C(O)C1O (stereo not given) ?
IMPase Li cell: 2%; HTT cytoprotect: 12%

How did O=[N+]([O-])c1cc(S(=O)(=O)Nc2cccc(C(F)(F)F)c2)ccc1-n1nnc2ccccc21 do in these assays?
IMPase inh: 3; IMPase Li cell: 41%[38.3 µM]; HTT aggregate: 11µM*; NPSR antagonist: 5%[46.1 µM]; HTT cytoprotect: -46%; Lamin A splicing: inconclusive

What do the screens show for `CCCCN(C)S(=O)(=O)c1ccc(C(=O)Nc2nnc(CSC)o2)cc1`?
IMPase inh: -4; IMPase Li cell: -16%[38.3 µM]; HTT aggregate: 8.9µM*; NPSR antagonist: -8%[46.1 µM]; HTT cytoprotect: -66%; Lamin A splicing: inconclusive

How did O=C1CC(Nc2ccccc2)C(=O)N1CCc1ccccc1 (stereo not given) do in these assays?
IMPase inh: -7; IMPase Li cell: 21%[38.3 µM]; HTT aggregate: -10%; NPSR antagonist: 13%[46.1 µM]; HTT cytoprotect: 23%; Lamin A splicing: -1%

Results for O=C(COc1ccc(Cl)cc1)NCc1cn2cc(Cl)ccc2n1 ?
IMPase Li cell: 8%; HTT aggregate: 7%; NPSR antagonist: 0%; HTT cytoprotect: 5%; Lamin A splicing: -4%[46 µM]

Results for CCOc1nc(SCCOc2ccccc2)nc(N(C)C)n1 ?
IMPase inh: 2; IMPase Li cell: 13%[38.3 µM]; HTT aggregate: 0.45µM*; NPSR antagonist: -18%[46.1 µM]; HTT cytoprotect: inconclusive; Lamin A splicing: -25%

How did C=CCOc1ccc(/C(O)=C2\C(=O)C(=O)N(CCOC)C2c2cccnc2)cc1 (stereo not given) do in these assays?
IMPase inh: -19; IMPase Li cell: 10µM*; HTT aggregate: -4%; NPSR antagonist: 20%[46.1 µM]; HTT cytoprotect: 13%[0.074 µM]; Lamin A splicing: -10%

What do the screens show for `CS(=O)(=O)NNC(=O)CN1C(=O)C2C3C=CC(C3)C2C1=O` (stereo not given)?
IMPase Li cell: -5%; HTT aggregate: 0.032µM*; NPSR antagonist: 25%; HTT cytoprotect: -15%; Lamin A splicing: 13%[46 µM]

How did C=CCOCCN(C)C1=NS(=O)(=O)c2cc([N+](=O)[O-])ccc21 do in these assays?
IMPase Li cell: -1%; HTT aggregate: -22%; NPSR antagonist: 17%; HTT cytoprotect: -68%; Lamin A splicing: inconclusive

What do the screens show for `O=C1CCC[C@H]1C(=O)Nc1ccc2ccccc2c1`?
IMPase Li cell: -11%; HTT cytoprotect: 6%[10 µM]

Results for O=C(O)/C=C\C(=O)Nc1ccccc1C#Cc1ccccc1 ?
IMPase inh: 14; IMPase Li cell: -3%; HTT aggregate: 19%; NPSR antagonist: -2%[46.1 µM]; HTT cytoprotect: 9%[10 µM]; Lamin A splicing: inconclusive

How did O=[N+]([O-])c1cc(CN2CCN(c3cccc(C(F)(F)F)c3)CC2)c2cccnc2c1O do in these assays?
IMPase Li cell: -3%; HTT aggregate: 8.9µM*; NPSR antagonist: 4%; HTT cytoprotect: -138%; Lamin A splicing: inconclusive

What do the screens show for `CC(C)Cn1c(N)c(C(=O)COC(=O)CC23CC4CC(CC(C4)C2)C3)c(=O)n(C)c1=O`?
IMPase inh: 4; IMPase Li cell: 36%[38.3 µM]; HTT aggregate: 7.1µM*; NPSR antagonist: inconclusive; HTT cytoprotect: -8%[10 µM]; Lamin A splicing: inconclusive

What do the screens show for `CCOC(=O)c1c(-c2cccc([N+](=O)[O-])c2)csc1NC(=O)C1CCCCC1`?
IMPase inh: -9; IMPase Li cell: 15%; HTT aggregate: -29%; NPSR antagonist: 10µM*; HTT cytoprotect: -14%[10 µM]; Lamin A splicing: inconclusive

How did Cc1c(CN2CCC(CO)(Cc3cccc(C(F)(F)F)c3)CC2)c2ccccc2n1C do in these assays?
HTT aggregate: inconclusive; NPSR antagonist: inconclusive; HTT cytoprotect: -74%

Results for Cc1cccc(C)c1NC(=O)c1cc(S(=O)(=O)N2CCc3ccccc3C2)ccc1F ?
Lamin A splicing: -10%[46 µM]

Results for COc1cccc(-c2nnc(NC(=O)c3ccc(S(=O)(=O)N4CCOCC4)cc3)o2)c1 ?
IMPase inh: inconclusive; IMPase Li cell: 3%[38.3 µM]; HTT aggregate: 10µM*; NPSR antagonist: -16%[46.1 µM]; HTT cytoprotect: -56%; Lamin A splicing: inconclusive

Assay outcomes deposited in PubChem by National Center for Advancing Translational Sciences (NCATS).
